According to PubChem BioAssay (NCI):
Compounds without any hit were thinned out: in the full panel of roughly 83,000, 20% have a hit.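 96-well plates, one dose, 48 hours. Percent growth reported; active if below 10.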 Calls of active or inactive are those of the source.

Columns and labels:
Experiment in all cases: NCI-60 one-dose screen, 48 h (100 = growth as untreated, 0 = no growth, -100 = all killed)
Details in all cases: 10 µM unless noted
[1] = tested on: HCT-15 colon
[2] = tested on: HT29 colon
[3] = tested on: SNB-75 CNS
[4] = tested on: SNB-19 CNS
[5] = tested on: U251 CNS
[6] = tested on: PC-3 prostate
[7] = tested on: SK-MEL-5 melanoma
[8] = tested on: UACC-62 melanoma
[9] = tested on: LOX IMVI melanoma
[10] = tested on: SK-MEL-28 melanoma
[11] = tested on: SK-MEL-2 melanoma
[12] = tested on: EKVX NSCLC
[13] = tested on: SN12C renal
[14] = tested on: UO-31 renal
[15] = tested on: TK-10 renal
[16] = tested on: ACHN renal
[17] = tested on: CAKI-1 renal
[18] = tested on: A498 renal
[19] = tested on: CCRF-CEM leukemia
[20] = tested on: MOLT-4 leukemia

Measured: growth

C(=N\Nc1ncc(-c2cc3cc4c(cc3o2)OCO4)s1)/c1c[nH]c2ccccc12
inactive: [2] 23.2% | [10] 30.9% | [11] 51.3% | [15] 22.7%
active: [1] 6.56% | [3] -0.264% | [4] 3.35% | [5] -10% | [6] 1.87% | [7] 5.79% | [8] 1.76% | [9] -94% | [12] 5.32% | [13] -12.3% | [14] -96.5% | [16] -31.4% | [17] -43.3% | [18] -3.19% | [19] 2.87% | [20] -23.8%

COc1ccc(NS(=O)(=O)c2ccc(C)cc2)c([N+](=O)[O-])c1
inactive: [1] 107% | [2] 107% | [3] 105% | [4] 102% | [5] 93.3% | [6] 97.5% | [7] 96.8% | [8] 86% | [9] 95.2% | [10] 107% | [11] 110% | [12] 101% | [13] 88.2% | [14] 86.3% | [15] 99.7% | [16] 95.4% | [17] 98.2% | [18] 80% | [19] 97% | [20] 96.3%

C/C(=C(/c1ccccc1)c1ccc(OCC(O)CN2CCOCC2)cc1)c1ccccc1 (stereo not given)
inactive: [1] 53.8% | [2] 13.1% | [3] 91.4% | [4] 102% | [5] 81.1% | [6] 71.8% | [7] 87.1% | [8] 97% | [9] 87.9% | [10] 90% | [11] 98.9% | [12] 96.6% | [13] 88.3% | [14] 73.7% | [15] 94.3% | [16] 98.8% | [17] 80.1% | [18] 91.6% | [19] 80.4% | [20] 61.5%

CN1C2CCC1CN(c1cnc(C(=O)Nc3cc(F)cc4cccnc34)cn1)C2
inactive: [1] 24.2% | [2] 37.1% | [3] 92.5% | [4] 92.7% | [5] 64% | [6] 15.2% | [7] 79.5% | [8] 94.9% | [9] 33.2% | [10] 57.8% | [11] 109% | [12] 45.9% | [13] 51.4% | [14] 28.3% | [15] 77.2% | [16] 24.4% | [17] 46.6% | [18] 74.9% | [19] 28.3% | [20] 21.1%

O=C(CNCCO)Nc1ccc2ncnc(Nc3ccc(OCc4cccc(F)c4)c(Cl)c3)c2c1
inactive: [1] 87.9% | [2] 46.9% | [3] 88.2% | [4] 82% | [5] 69.9% | [6] 84.4% | [7] 89% | [8] 104% | [9] 74.3% | [10] 91% | [11] 98.2% | [12] 42.6% | [13] 51.6% | [14] 50.1% | [15] 56% | [16] 38% | [17] 63.3% | [18] 69% | [19] 80.4% | [20] 78.5%

COc1cccc(CCC(=O)c2cc3c(N)c(C(=O)Nc4cccc(Cl)c4C)sc3nc2C)c1
inactive: [1] 13.8% | [2] 10.8% | [4] 24.1% | [5] 16.7% | [6] 18.8% | [8] 27% | [9] 33.1% | [10] 44.5% | [11] 36.5% | [12] 36.2% | [13] 36% | [14] 30.7% | [15] 52.9% | [16] 32.2% | [17] 20.5% | [20] 16%
active: [3] -14.5% | [7] 3.62% | [18] -6.77% | [19] 8.7%

COc1cc(NCCCN(CC(C)C)CC(C)C)c2ncccc2c1
inactive: [1] 72.9% | [2] 82.7% | [3] 95.4% | [4] 99.9% | [5] 96.1% | [6] 70.4% | [7] 97% | [8] 89% | [9] 85.3% | [10] 97% | [11] 91.8% | [12] 84.5% | [13] 88.2% | [14] 81.4% | [15] 102% | [16] 80.7% | [17] 92.4% | [18] 79.2% | [19] 87.5% | [20] 103%

Nc1ncc(C#Cc2cncc(NC(=O)c3cccc(C(F)(F)F)c3)c2)c2cccnc12
active: [9] 5.77% | [11] 5.81%
inactive: [1] 56.6% | [2] 27.4% | [3] 60.7% | [4] 94.9% | [5] 53.5% | [6] 49.9% | [7] 34% | [8] 55.7% | [10] 33.6% | [12] 81.6% | [13] 50.4% | [14] 33.7% | [15] 84.8% | [16] 55.1% | [17] 68.6% | [18] 62.8% | [19] 48.5% | [20] 36.8%

CC1(C)CN(c2cnc(C(=O)Nc3cc(F)cc4cccnc34)cn2)CCN1
inactive: [1] 59.3% | [2] 47.1% | [3] 72.9% | [4] 93.1% | [5] 89.5% | [6] 44.8% | [7] 89.3% | [8] 106% | [9] 69.7% | [10] 80.2% | [11] 99.8% | [12] 73% | [13] 72.1% | [14] 40.9% | [15] 79.3% | [16] 31.3% | [17] 62.4% | [18] 74.3% | [19] 44.5% | [20] 38.5%

C#Cc1cccc(NC(=O)Nc2ccc(NC(=O)CCl)cc2)c1
inactive: [4] 32.4% [8.25 µM] | [10] 67.6% [8.25 µM] | [12] 88.3% [8.25 µM] | [18] 76.4% [8.25 µM]
active: [1] -63.1% [8.25 µM] | [2] -69.5% [8.25 µM] | [3] -27.9% [8.25 µM] | [5] -72% [8.25 µM] | [6] 8.79% [8.25 µM] | [7] -73.9% [8.25 µM] | [8] -44.3% [8.25 µM] | [9] -74.9% [8.25 µM] | [11] -25% [8.25 µM] | [13] -9.22% [8.25 µM] | [14] -97.4% [8.25 µM] | [15] -71.4% [8.25 µM] | [16] -99.5% [8.25 µM] | [17] 9.01% [8.25 µM] | [19] -29.8% [8.25 µM] | [20] -9.78% [8.25 µM]

FC(F)(F)Oc1cccc(-c2cc(NCCCCCCNc3cc(-c4cccc(OC(F)(F)F)c4)nc4ccc(N5CCCC5)cc34)c3cc(N4CCCC4)ccc3n2)c1
active: [1] -57.5% | [2] -27.7% | [3] -4.49% | [4] -68.3% | [5] -90.2% | [6] -22.2% | [7] -62.4% | [8] -92.1% | [9] -71.1% | [10] -93.7% | [11] 2.93% | [12] -54.4% | [13] -81.4% | [15] -89.7% | [16] -15.6% | [17] 5.91% | [19] -32.1% | [20] -35.6%
inactive: [14] 35% | [18] 21.8%

CN(C)Cc1c(-c2ccccc2)[nH]c2ccccc12
inactive: [1] 93.6% | [2] 89.1% | [3] 93.6% | [4] 99% | [5] 106% | [6] 94.9% | [7] 101% | [8] 102% | [9] 97.4% | [10] 97.2% | [11] 108% | [12] 92.3% | [13] 99.4% | [14] 100% | [15] 102% | [16] 106% | [17] 101% | [18] 75.7% | [19] 86.5% | [20] 99.4%

COc1ccc(C2CC(c3cccc(Nc4ccncc4)c3)=NN2c2cc(Cl)cc(Cl)c2)cc1 (stereo not given)
active: [1] -67.5% | [2] -17.5% | [5] -34.4% | [9] -52.7% | [10] -49.3% | [19] 7.35% | [20] -2.82%
inactive: [3] 65.9% | [4] 91% | [6] 33.8% | [7] 67.5% | [8] 99.6% | [11] 91.1% | [12] 81.9% | [13] 70.8% | [14] 53.7% | [15] 63.2% | [16] 51.7% | [17] 33.3% | [18] 95.7%

COc1cc(NCC(O)CN(CC(C)C)CC(C)C)c2nc(C)ccc2c1 (stereo not given)
inactive: [1] 84.8% | [2] 80.2% | [3] 97.9% | [4] 96% | [5] 91.3% | [6] 75.3% | [7] 93.5% | [8] 88.9% | [9] 90.1% | [10] 100% | [11] 99% | [12] 79.8% | [13] 92.3% | [14] 66.9% | [15] 105% | [16] 89.4% | [17] 74.1% | [18] 86.2% | [19] 115% | [20] 78%

O=C(O)c1ccc[n+](CC(=O)N2CCN(c3cc4c(cc3F)c(=O)c(C(=O)O)cn4C3CC3)CC2)c1
active: [19] -25.6%
inactive: [1] 73.4% | [2] 92.9% | [3] 79.4% | [4] 87.1% | [5] 74.7% | [6] 87.3% | [7] 91.7% | [8] 48.9% | [9] 30.2% | [10] 60.4% | [11] 86.1% | [12] 107% | [13] 29.4% | [14] 71.8% | [15] 112% | [16] 72.8% | [17] 92.8% | [18] 98% | [20] 12.6%
